These results are taken from ChEMBL document CHEMBL3433997, “St. Jude Leishmania screening dataset” (2016).

Holding throughout (format): functional
Assay [1] deals with Solute carrier family 2, facilitated glucose transporter member 1 (Homo sapiens) (UniProt P11166). Briefly: ST_JUDE_LEISH: Cytotoxicity at 2uM final concentration against transgenic Leishmania Mexicana promastigotes LmGLUT1 that are glucose transport deficient and complemented with the human glucose transporter GLUT1. Activity is measured by DNA content using SYBR green in vitro.
Sequence of Solute carrier family 2, facilitated glucose transporter member 1 (Homo sapiens) (P11166 whole entry): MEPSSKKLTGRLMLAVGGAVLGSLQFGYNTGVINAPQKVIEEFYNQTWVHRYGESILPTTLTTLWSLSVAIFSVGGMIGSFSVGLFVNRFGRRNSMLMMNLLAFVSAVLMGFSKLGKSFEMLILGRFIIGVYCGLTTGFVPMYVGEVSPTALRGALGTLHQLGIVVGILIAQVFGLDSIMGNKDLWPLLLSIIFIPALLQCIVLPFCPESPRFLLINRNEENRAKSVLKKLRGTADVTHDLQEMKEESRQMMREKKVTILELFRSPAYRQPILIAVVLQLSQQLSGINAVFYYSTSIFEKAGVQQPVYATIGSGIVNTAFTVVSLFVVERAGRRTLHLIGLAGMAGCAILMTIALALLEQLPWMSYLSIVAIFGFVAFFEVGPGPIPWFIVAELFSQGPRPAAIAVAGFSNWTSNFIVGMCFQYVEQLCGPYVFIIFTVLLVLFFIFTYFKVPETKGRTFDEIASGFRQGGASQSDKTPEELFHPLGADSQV

Assay [2] addresses Hexose transporter 1 (Plasmodium falciparum) (UniProt O97467). Briefly: ST_JUDE_LEISH: Cytotoxicity at 2uM final concentration against transgenic Leishmania Mexicana promastigotes LmPfHT that are glucose transport deficient and complemented with the Plasmodium falciparum hexose transporter. Activity is measured by DNA content using SYBR green in vitro.
Assay [3] has as its target Glucose transporter (Leishmania mexicana) (UniProt O61059). Nature of the assay: ST_JUDE_LEISH: Cytotoxicity at 2uM final concentration against transgenic Leishmania Mexicana promastigotes LmGT2 that are glucose transport deficient and complemented with the L. Mexicana glucose transporter 2. Activity is measured by DNA content using SYBR green in vitro.

One may read the inhibition as the drop in the measured response relative to a control, in per cent. For `COc1ccc2nccc([C@@H](O)CN3CCC(NC(=O)c4[nH]c5ccccc5c4-c4ccccc4)CC3)c2c1`, the inhibition came to 28.3% in assay [1], 49.7% in assay [2] and 12.8% in assay [3].
Regarding `COc1ccc(N2CCN(CCCCNC(=O)c3ccc(NC(=O)c4ccc(Cl)cc4)cc3)CC2)c(C)c1`, the inhibition in assay [1] worked out at 10.4%; in assay [2], 8.02%; in assay [3] it was 9.07%.
For `Oc1cc(-c2nc(C3(CNCc4ccc(Cl)cc4)CCCCC3)[nH]c2-c2ccncc2)ccc1Cl`, in that order: 4.11%, 5.35% and 5.4%.
The like results for `c1ccc(COc2ccc(Nc3ncnc4cnc(-c5ccc(CNc6cccnc6)o5)cc34)cc2)cc1` were, in that order, 3.94%, 3.46% and 0.83%.
The like results for `O=C(Nc1ccc(CN2CCOCC2)cc1)c1ccc(-c2ccc(Br)cc2)o1` were, in that order, 2.45%, 0.46% and -2.23%.
Consider `O=C(C=Cc1ccc(Cl)c(Cl)c1)NCCCCCN1CCC(CCCNS(=O)(=O)c2ccc(F)cc2)CC1`, for which the inhibition in assay [1] is 1.12%; in assay [2] it was -1.5%; in assay [3], -0.43%.
On to `CN1CCCN(Cc2ccc(-c3cccc(NC(=O)c4ccc(C#N)cc4)c3)cc2)CC1`, for which the inhibition in assay [1] was 1.03%; in assay [2], 4.1%; in assay [3] it was -1.1%.
On to `COc1cc(NC(=O)N2CCOC(CCN3CCC4(CCc5ccccc54)CC3)(c3ccc(Cl)c(Cl)c3)C2)cc(OC)c1` (stereo not given), for which the inhibition in assay [1] is 3.64%; in assay [2] it was 1.66%; in assay [3], 1.53%.
As for `N=C(N)c1ccc(NN=Cc2ccc(Oc3ccc(C(=N)N)cc3)cc2)cc1`, the inhibition in assay [1] came to 3.43%; in assay [2], 3.55%; in assay [3], 0.79%.
For `Cc1cc(C(=O)OCC(=O)Nc2c(C)n(C)n(-c3ccccc3)c2=O)c(C)n1-c1ccc(F)cc1`, in that order: -2.25%, -1.81% and -0.97%.
As for `O=C(Nc1cccc(C(F)(F)F)c1)NC1CCN(c2ccnc3cc(Cl)ccc23)C1` (stereo not given), the inhibition is -0.97% in assay [1], -2.13% in assay [2] and 0.93% in assay [3].
Take `CCCCCCc1cc2cc(-c3nc(-c4ccc(OC)cc4)cs3)c(=O)oc2cc1O`: in assay [3], the inhibition is -8.01%.
`COc1ccc2nccc(N3CCC(SCCNS(=O)(=O)c4ccc5c(c4)OCCO5)C3)c2n1` (stereo not given): the inhibition is 5.04% in assay [1], 3.57% in assay [2] and -0.04% in assay [3].
For the molecule `Oc1ccc(-c2cc(-c3ccc(O)cc3)nc(-c3ccccc3)n2)cc1`, the inhibition was 2.51% in assay [1], 1.53% in assay [2] and 0.82% in assay [3].
The like results for `O=C(C=Cc1ccc(Cl)c(Cl)c1)NCCCCCN1CCCC(CCCNC(=O)C2CC2c2ccccc2)C1` (stereo not given) were, in that order, 2.64%, 0.94% and 1.66%.
As to `COc1ccc(C(=O)Nc2ccc3oc(-c4ccc(C(F)(F)F)cc4)cc3c2)cc1CCCN(C)C`, the inhibition in assay [1] came to 1.78%; in assay [2], 2.26%; in assay [3], 0.34%.
For the molecule `CC(C)(C)c1ccc2[nH]c(-c3ccc(C(=O)NCc4cccc(C(F)(F)F)c4)cc3)nc2c1`, the figures for the inhibition in assay [1], in assay [2] and in assay [3] were -0.02%, 0.63% and 3.09%, respectively.
In the case of `CN1CCN(CC(=O)Nc2cccc(-c3ccc(-c4nc5cc(F)ccc5[nH]4)s3)c2)CC1`, the inhibition in assay [1] was 7.26%; in assay [2], 7.42%; in assay [3] it was 5.89%.
The like results for `COc1cc2c(cc1N1CC(C)NC(C)C1)N(C(=O)c1ccc(-c3ccc(-c4ncc[nH]4)cc3C)cc1)CC2` (stereo not given) were, in that order, 2.21%, 1.1% and 3.39%.
Take `COc1ccc(Br)cc1C1C2C(=O)N(c3ccc(Br)cc3)C(=O)C2C2(C(=O)O)CC(OCc3ccccc3)CN12` (stereo not given): the inhibition in assay [1] came out at 12.4%; in assay [2], 12%; in assay [3], 10.2%.
For `O=C(c1cccc(Cl)c1)N1CCN(c2ccc([N+](=O)[O-])c(NC3CC3)c2)CC1`, in that order: 0.4%, 2.47% and 0.25%.
For `COc1ccc(C(=O)NC(c2ccc(Cl)cc2Cl)c2cc(Cl)c3cccnc3c2O)cc1` (stereo not given), in that order: 0.87%, 3.16% and -1.58%.
Turning to `CS(=O)(=O)NCCCNCc1ccc(-c2cccc(-c3nc4cc(C(F)(F)F)ccc4[nH]3)c2)cc1`, the inhibition was 5.19% in assay [1], 3.56% in assay [2] and 5.43% in assay [3].
The like results for `O=C(Nc1ccc(Cl)cc1)N[C@H]1CCN(Cc2ccc(OCCCN3CCCCC3)cc2)C1` were, in that order, -0.92%, 1.45% and 0.1%.
For `Nc1nccc2ccc(-c3cccc(O)c3)cc12`, in that order: 7.38%, 6.21% and 4.01%.
The like results for `N#Cc1ccc2c(c1)CCN(CCC1CCC(NC(=O)/C=C/c3c[nH]c4c(Br)cccc34)CC1)CC2` (stereo not given) were, in that order, 16.5%, 15.6% and 6.85%.
For `CN(C)CCNCc1nc(-c2ccc3c(Nc4ccc(Oc5ccccc5)cc4)ccnc3c2)cs1`, the results for the inhibition in assay [1], in assay [2] and in assay [3] were -2.05%, 1.8% and 5.9%, respectively.
For `COc1ccc2[nH]ccc(=NN=Cc3ccncc3)c2c1`, in that order: 3.57%, 3.95% and 3.39%.
Regarding `CN1CCN(c2ccnc3ccc(NC(=O)Nc4ccc(-c5ccncc5)c(C(F)(F)F)c4)cc23)CC1`, the inhibition in assay [1] amounted to 11.3%; in assay [2], 9.91%; in assay [3] it was 10.6%.
